# HT1080-NT tox: qHTS for induction of synthetic lethality in tumor cells producing 2HG: qHTS for the HT-1080-NT fibrosarcoma cell line | HT-1080-NT fibrosarcoma viability, CellTiter-Glo ATP luminescence, 48 h | Potency, µM (series often up to 46.1 µM), for the others: at the top dose activity, negative = less viability, hits mostly cytotoxic | actives 1.6% (n = 360,000);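 note: NT is the 2HG producing partner of a matched IDH1 knockdown line; potency is the fitted concentration of half-maximal effect; 0% = DMSO-treated cells and -100% = media-only wells without cells; nearly all actives have a fitted effect of over 55% in size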
#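 Viability by CellTiter-Glo luminescence after 48 h compound exposure at 37C of HT-1080-NT cells (750/well, RPMI, 5% FBS). % activity scaled between DMSO wells and medium-only wells, then curve-fitted and categorized by curve class.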
# HT1080 IDH1KD tx: qHTS for induction of synthetic lethality in tumor cells producing 2HG: qHTS for the HT-1080-IDH1KD cell line; HT-1080 IDH1 knockdown viability, ATP luminescence, 48 h; Potency, µM (top dose mostly 46.1 µM), without a hit: at the top dose activity, negative = toxicity, most hits filed as cytotoxic; actives 2% (n = 360,000);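 note: potency is the fitted concentration of half-maximal effect; 0% = DMSO wells and -100% = cell-free medium wells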
#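 Knockdown cells (IDH1KD HT-1080) received compounds 2 h after plating at 750 cells/well and were kept 48 h at 37 °C in 5% FBS RPMI. A CellTiter-Glo luminescence read gave % activity for curve fitting.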
# DT40 TDP1 no CPT: qHTS for Inhibitors of human tyrosyl-DNA phosphodiesterase 1 (TDP1): qHTS in cells in absence of CPT. actives 15% (n = 420,000). AID 686978, 2013. DT40 Tdp1-/- hTDP1 cells, no CPT, ATP luminescence, 48 h. Potency, µM (titrated, usually from 46.2 µM), without a hit: top-dose activity change, negative = growth inhibition, hits mostly inhibitors; note: potency is the fitted concentration of half-maximal effect; nearly all actives have a fitted effect of over 55% in size
#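 No-CPT arm: Tdp1-/-;hTDP1 DT40 cells (400/well) plus compounds, incubated ≥48 hr at 37 °C. Readout CellTiter-Glo luminescence.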
# IL-1B inflam inh: qHTS for Inhibitors of Inflammasome Signaling: IL-1-beta AlphaLISA Primary Screen; THP-1 LPS/ATP IL-1B secretion, AlphaLISA, 16 h; active compounds read low; activity change, % at 57.5 µM; actives 4.7% (n = 360,000); in the data active = activity change below about -50%; inconclusive = mostly about -30% to -49%
#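 THP-1 cells pretreated 1 hr with compounds (up to 57.5 uM final), then stimulated with LPS (250 ng/mL final) plus ATP (1.25 mM final); secreted IL-1B measured by AlphaLISA after 16 hr, decreased signal indicating inhibition.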
# TDP1 cell CPT: qHTS for Inhibitors of human tyrosyl-DNA phosphodiesterase 1 (TDP1): qHTS in cells in presence of CPT; chicken DT40 Tdp1-/-;hTDP1 cells + 20 nM CPT, ATP luminescence, 48 h; actives 12% (n = 420,000); Potency, µM (titrated, usually from 46.2 µM), without a hit: at the top dose activity change, negative = growth inhibition, actives largely listed as inhibitors; note: potency is the fitted concentration of half-maximal effect; nearly all actives have a fitted effect of over 55% in size
#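 Cell growth measured by CellTiter-Glo luminescence after a minimum 48 h, 37 C compound exposure with 20 nM CPT in Tdp1-knockout DT40 cells stably expressing hTDP1, seeded 400/well; qHTS titration format.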
# Starred values were filed as active, the others as inactive; ? = inconclusive; . = no result given. Most compounds without a hit are left out; they make up all but 19% or so of the library. Unless noted, calls come from the whole dose curve; as a rule, active = well fitted curve in the direction sought with a large enough effect; inconclusive = small, poorly fitted or top-dose-only effect, or another doubt; inactive = no such curve, though single readings can be large; an effect the other way counts as inactive or inconclusive. Unless noted, % is set by controls: 0 for no effect and ±100 for the full control effect.
SMILES,HT1080-NT tox,HT1080 IDH1KD tx,DT40 TDP1 no CPT,IL-1B inflam inh,TDP1 cell CPT
Cn1c(=O)c(-c2ccc(Cl)cc2)nc2cnc(Oc3ccccc3)nc21,.,.,-15%,.,3%
Cn1c(=O)[nH]c(=O)c2c1nc(N1CCCCC1)n2CCSc1ncccn1,-2%,-1%,-14%,-17,-16%
Cc1cc(/C=C2/C(=O)N(C)C(=S)N2C)ccc1N1CCCC1,-4%,-7%,?,12,?
CC(=O)NC(c1ccc(F)c(F)c1)c1nc(-c2ccccc2C)cs1 (stereo not drawn),-5%,-3%,?,26,?
Cc1ccc(S(=O)(=O)Nc2ccc3c(c2)OCCO3)c(C)c1NS(C)(=O)=O,-7%,-5%,10µM*,8,?
CCOc1ccccc1C(=O)N1CC(=O)Nc2ccc(Cl)cc2C1c1ccccc1 (stereo not drawn),.,.,?,.,21µM*
CC(=O)Nc1nc2ccccc2n1Cc1ccccc1C,?,?,13µM*,?,9.2µM*
CCS(=O)(=O)c1ncc(Cl)c(C(=O)Nc2c(C(=O)Nc3cccc(C)c3)oc3ccccc23)n1,.,.,0.73µM*,.,1µM*
O[C@@H]1CN(Cc2cccs2)[C@@H](c2ccc(Cl)cc2)C[C@H]1n1cc(-c2ccc(F)cc2)nn1,?,-24%,23µM*,-2,?
COc1cccc(-c2nc(NCc3cnc(C)cn3)c3ccccc3n2)c1,.,.,-29%,.,-26%
CCC(C(=O)c1ccc2ncccc2c1)c1ccccc1 (stereo not drawn),12%,3%,16µM*,35,15µM*
O=C1C2C3c4ccccc4C(c4ccccc43)C2C(=O)N1/N=C/c1cccc(O)c1 (stereo not drawn),-7%,-12%,?,-5,21µM*
CC1(C)CC(=O)C(C=NCCN2CCNCC2)=C(O)C1,-1%,6%,?,-22,-22%
CCN(CC(=O)Nc1ccccc1C(F)(F)F)C(=O)c1cccc(N2C(=O)CCC2=O)c1,8%,10%,-13%,10,1%
COc1ccc(CCNC(=O)C(=O)NCC2OCCN2S(=O)(=O)c2ccc3c(c2)OCCO3)cc1 (stereo not drawn),-1%,-2%,16µM*,-11,21µM*
CN1CCN(C2=Cc3ccccc3Sc3cc(F)c(F)cc32)CC1,?,?,?,-62*,?
COc1ccc(OC)c(-c2oc3ccccc3c(=O)c2O)c1,?,?,?,-6,-21%
CCCCOc1ccc(/C=C/C(=O)Nc2ccc(C(N)=O)cc2)cc1,20%,0%,-7%,12,-5%
CCO[C@H](Cc1ccc(OCCc2ccc(OS(C)(=O)=O)cc2)cc1)C(=O)O,.,.,0%,.,-6%
CC(C)C[C@@H](C(=O)NC1CCN(Cc2ccccc2)CC1)N1C(=O)N2CCc3c([nH]c4ccccc34)[C@@]2(C)C1=O,?,?,21µM*,-25,12µM*
CN(CC(=O)Nc1sc2c(c1C#N)CCCCC2)Cc1nc2ccccc2c(=O)[nH]1,-7%,-16%,18µM*,-6,?
Cc1ccc(S(=O)(=O)N2C[C@H]3n4c(=O)ccc(=O)n4C[C@H](OC(=O)NC4CC4)[C@@]3(O)C2)cc1,3%,6%,-12%,17,-13%
O=Cc1c(Sc2ccccn2)nc2ccccn2c1=O,-4%,-24%,?,-86*,?
Cc1noc(C)c1CSc1nnc2sc3ccccc3n12,12%,5%,-28%,-8,1%
CC(CCc1ccccc1)NC(=O)CN1CCN(Cc2ccc(Cl)cc2)C1=O (stereo not drawn),0%,-2%,?,-2,?
O=C(NCC(c1ccco1)N1CCc2ccccc2C1)c1ccccc1 (stereo not drawn),10%,4%,?,-7,?

# Screening data: PubChem BioAssay, National Center for Advancing Translational Sciences (NCATS)
